In PubChem BioAssay:
For some assays here: Measured potencies and affinities stand elsewhere. Active and inactive are the calls of the source. Unless noted, no rule for the calls is given here.

Legend:
[1] = antimalarial activity against Dd2 strain (AID 2302;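 active = growth inhibition above 50% at the single 2 µM test dose, taken to imply half-maximal potency below 2 µM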;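 also: 0% = DMSO untreated growth and 100% = chloroquine plus artemisinin killed control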); details: P. falciparum Dd2 in RBCs, LDH growth readout, 72 h; at 2 µM; hits give high values
[2] = human hepatoma cell viability loss – ATP luminescence, cytotoxicity control for P. falciparum antimalarial project, primary screen (AID 2303;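 active = inhibition above 50%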;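 also: 0% = DMSO wells and 100% = digitonin-killed cells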); details: HepG2 viability, 24-48 h, at 10 µM, hits give high values
[3] = molecular target: L-lactate dehydrogenase (Plasmodium falciparum (isolate CDC / Honduras)) (UniProt Q27743); test: PfLDH activity inhibition – cell lysate, 3D7 strain, counter-screen for P. falciparum growth inhibition project (AID 2304);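 also: 0% = vehicle and 100% = reference inhibitor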; details: P. falciparum 3D7 crude extract, LDH APAD/NBT absorbance; at 2 µM; hits give high values
[4] = inhibition of 3D7 malaria parasite growth – strain 3D7 (AID 2306);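 also: 0% = DMSO wells and 100% = chloroquine plus artemisinin control wells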; details: P. falciparum 3D7 erythrocytic growth, LDH absorbance, 72 h; at 2 µM; hits give high values
[5] = molecular target: Calcium-dependent protein kinase 1 (Plasmodium falciparum (isolate 3D7)) (UniProt P62344); test: PfCDPK1 kinase inhibitors, biochemical, TCAMS library (AID 1159585; cut-off not given, nearly all actives have IC50 up to about 0.98 µM;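 also: inhibitors leave more ATP so luminescence rises with inhibition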); details: recombinant PfCDPK1, Kinase-Glo ATP depletion luminescence
[6] = molecular target: Plasmodium falciparum protein kinase 6 (PK6, PF3D7_1337100) (UniProt Q8IDW1); test: PfPK6 kinase inhibitors, biochemical, TCAMS library (AID 1159586); details: recombinant PfPK6, Kinase-Glo ATP depletion luminescence
[7] = molecular target: Protein kinase 7 (PK7), Plasmodium falciparum 3D7 (PF3D7_0213400) (UniProt Q7YTF7); test: inhibition of Plasmodium PK7 catalytic activity – biochemical, TCAMS antimalarial set, Kinase-Glo luminescence (AID 1159587); details: recombinant PfPK7, Kinase-Glo ATP depletion luminescence
[8] = molecular target: Calcium-dependent protein kinase 4 (Plasmodium falciparum (isolate 3D7)) (UniProt Q8IBS5); test: PfCDPK4 kinase inhibitors, biochemical, TCAMS library (AID 1159588; cut-off not given, nearly all actives have IC50 up to about 0.91 µM); details: recombinant PfCDPK4, Kinase-Glo ATP depletion luminescence
Sequence of Calcium-dependent protein kinase 4 (Plasmodium falciparum (isolate 3D7)) (Q8IBS5 whole entry, looked up): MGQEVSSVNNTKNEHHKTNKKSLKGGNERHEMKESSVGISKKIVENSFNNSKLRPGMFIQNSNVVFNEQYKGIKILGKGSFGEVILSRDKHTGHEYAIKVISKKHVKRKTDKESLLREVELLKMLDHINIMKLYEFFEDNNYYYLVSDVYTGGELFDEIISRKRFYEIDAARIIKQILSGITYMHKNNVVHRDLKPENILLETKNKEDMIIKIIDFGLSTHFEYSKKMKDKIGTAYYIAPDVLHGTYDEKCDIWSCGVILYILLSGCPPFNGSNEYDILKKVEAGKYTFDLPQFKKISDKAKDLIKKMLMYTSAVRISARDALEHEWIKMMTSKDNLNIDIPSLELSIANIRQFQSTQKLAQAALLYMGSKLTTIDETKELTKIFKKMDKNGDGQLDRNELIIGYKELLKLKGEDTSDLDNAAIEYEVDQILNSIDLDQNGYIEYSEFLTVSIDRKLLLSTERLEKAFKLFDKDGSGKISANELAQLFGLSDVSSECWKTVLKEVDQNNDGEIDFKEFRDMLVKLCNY

Sequence of L-lactate dehydrogenase (Plasmodium falciparum (isolate CDC / Honduras)) (Q27743 whole entry, looked up): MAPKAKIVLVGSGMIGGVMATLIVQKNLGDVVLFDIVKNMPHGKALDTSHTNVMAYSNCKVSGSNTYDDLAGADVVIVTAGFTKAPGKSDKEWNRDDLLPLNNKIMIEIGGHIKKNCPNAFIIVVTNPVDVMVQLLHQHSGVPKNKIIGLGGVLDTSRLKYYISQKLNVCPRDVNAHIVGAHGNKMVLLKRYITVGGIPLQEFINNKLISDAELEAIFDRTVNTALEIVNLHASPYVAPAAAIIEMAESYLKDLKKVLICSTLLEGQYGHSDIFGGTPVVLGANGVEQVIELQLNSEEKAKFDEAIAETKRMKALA
Sequence of Protein kinase 7 (PK7), Plasmodium falciparum 3D7 (PF3D7_0213400) (Q7YTF7 1-343): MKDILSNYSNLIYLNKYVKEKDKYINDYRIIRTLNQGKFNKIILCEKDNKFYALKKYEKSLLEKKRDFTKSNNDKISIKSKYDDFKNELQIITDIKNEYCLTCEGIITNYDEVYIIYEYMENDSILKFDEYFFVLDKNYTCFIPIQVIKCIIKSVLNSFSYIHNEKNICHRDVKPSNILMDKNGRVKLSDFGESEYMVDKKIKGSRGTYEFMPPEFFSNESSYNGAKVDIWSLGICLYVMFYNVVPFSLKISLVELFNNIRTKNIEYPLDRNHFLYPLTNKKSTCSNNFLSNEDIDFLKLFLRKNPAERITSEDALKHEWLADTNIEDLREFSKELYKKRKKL
Sequence of Calcium-dependent protein kinase 1 (Plasmodium falciparum (isolate 3D7)) (P62344 whole entry, looked up): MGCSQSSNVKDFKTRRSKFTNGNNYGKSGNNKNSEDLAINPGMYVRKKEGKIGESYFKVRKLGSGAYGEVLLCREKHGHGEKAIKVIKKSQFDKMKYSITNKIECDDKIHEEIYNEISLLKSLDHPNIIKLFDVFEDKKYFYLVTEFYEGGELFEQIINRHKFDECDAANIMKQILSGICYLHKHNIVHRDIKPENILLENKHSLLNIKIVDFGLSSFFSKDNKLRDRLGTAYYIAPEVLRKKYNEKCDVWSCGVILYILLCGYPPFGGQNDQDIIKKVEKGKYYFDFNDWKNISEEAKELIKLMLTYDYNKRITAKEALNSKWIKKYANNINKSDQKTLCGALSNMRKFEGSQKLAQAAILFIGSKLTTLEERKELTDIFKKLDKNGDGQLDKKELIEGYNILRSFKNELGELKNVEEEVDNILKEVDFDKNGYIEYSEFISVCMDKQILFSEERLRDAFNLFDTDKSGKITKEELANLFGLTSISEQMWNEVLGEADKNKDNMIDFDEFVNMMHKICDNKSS
Sequence of Plasmodium falciparum protein kinase 6 (PK6, PF3D7_1337100) (Q8IDW1 1-305): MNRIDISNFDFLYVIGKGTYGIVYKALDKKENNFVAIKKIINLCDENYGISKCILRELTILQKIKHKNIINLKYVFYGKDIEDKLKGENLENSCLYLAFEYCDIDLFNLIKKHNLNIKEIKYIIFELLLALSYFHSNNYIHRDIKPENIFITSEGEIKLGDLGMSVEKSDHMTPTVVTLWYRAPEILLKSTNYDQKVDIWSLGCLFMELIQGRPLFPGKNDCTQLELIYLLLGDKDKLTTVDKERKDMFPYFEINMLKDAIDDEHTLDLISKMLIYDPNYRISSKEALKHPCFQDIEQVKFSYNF

CNC(=O)c1cnc(Nc2ccc(N3CCN(C)CC3)cc2)nc1Nc1cccc(OC)c1
inactive: inhibition [2] 19% | inhibition [3] 5% | outcome [5] | outcome [6] | outcome [7] | outcome [8]
active: growth inhibition [1] 101% | growth inhibition [4] 100%

NOCCCCOc1ccc(Cl)cc1
active: growth inhibition [4] 98%
inactive: growth inhibition [1] -1% | inhibition [2] 2% | inhibition [3] -4% | outcome [5] | outcome [6] | outcome [7] | outcome [8]

O=C(Cc1cccc(Cl)c1)Nc1ccc(N2CCC(NCc3ccc4ncccc4c3)CC2)cc1
inactive: growth inhibition [1] 8% | inhibition [2] 10% | inhibition [3] -1% | outcome [5] | outcome [6] | outcome [7] | outcome [8]
active: growth inhibition [4] 81%

CC(C)CNCc1cccc(-c2ccc(CN(C(=O)NCCc3ccccc3)C3CCN(Cc4ccccc4)CC3)cc2)c1
inactive: growth inhibition [1] 47% | inhibition [3] 5% | outcome [5] | outcome [6] | outcome [7] | outcome [8]
active: inhibition [2] 99% | growth inhibition [4] 98%

Cc1cccc2[nH]c(-c3ccc(-c4cccc(CN5CCN(c6ccncc6)CC5)c4)s3)nc12
inactive: inhibition [2] 48% | inhibition [3] 6% | outcome [5] | outcome [6] | outcome [7] | outcome [8]
active: growth inhibition [1] 99% | growth inhibition [4] 101%

Cn1nccc1C(=O)NCCNCc1ccc(-c2cccc(-c3nc4ccc(F)cc4[nH]3)c2)cc1
active: growth inhibition [1] 98% | growth inhibition [4] 102%
inactive: inhibition [2] 37% | inhibition [3] -7% | outcome [5] | outcome [6] | outcome [7] | outcome [8]

CN1CCC(NC(=O)c2cc(Oc3ccc4c(c3)CCN4C(=O)Nc3cccc(C(F)(F)F)c3)ccn2)CC1
inactive: growth inhibition [1] 17% | inhibition [2] 16% | inhibition [3] -3% | outcome [5] | outcome [6] | outcome [7] | outcome [8]
active: growth inhibition [4] 92%

Cc1ccoc1C(=O)Nc1cccc(-c2cccc(-c3nc4ccc(C(F)(F)F)cc4[nH]3)c2)c1
active: growth inhibition [4] 98%
inactive: growth inhibition [1] 37% | inhibition [2] 39% | inhibition [3] -6% | outcome [5] | outcome [6] | outcome [7] | outcome [8]

COc1ccc2c(NN=Cc3ccc(Cl)cc3)ccnc2c1
active: growth inhibition [1] 100% | growth inhibition [4] 101%
inactive: inhibition [2] 8% | inhibition [3] 5% | outcome [5] | outcome [6] | outcome [7] | outcome [8]

COc1ccc(Nc2nc(NC3CCN(C)CC3)cc(-c3ccc(OC)cc3)n2)cc1
active: growth inhibition [1] 51% | inhibition [2] 62% | growth inhibition [4] 100%
inactive: inhibition [3] 4% | outcome [5] | outcome [6] | outcome [7] | outcome [8]

Cc1ccc(CNC(=O)[C@H](CCCN)Nc2nc(Nc3ccccc3)ncc2C)cc1
inactive: growth inhibition [1] -4% | inhibition [2] -1% | inhibition [3] -2% | outcome [5] | outcome [6] | outcome [7] | outcome [8]
active: growth inhibition [4] 97%

Cc1ccc2c(=O)cc(CCc3cccc(F)c3F)n(CC(=O)N(Cc3ccc(-c4ccc(C(F)(F)F)cc4)cc3)C3CCN(C(C)C)CC3)c2n1
inactive: growth inhibition [1] 49% | inhibition [3] -2% | outcome [5] | outcome [6] | outcome [7] | outcome [8]
active: inhibition [2] 58% | growth inhibition [4] 100%

Cc1cc2ncn(-c3nccc(NCc4ccc(F)c(C)c4)n3)c2cc1C
active: growth inhibition [1] 82% | growth inhibition [4] 90%
inactive: inhibition [2] 10% | inhibition [3] -3% | outcome [5] | outcome [6] | outcome [7] | outcome [8]

CCN(CCCN1CCCCC1)c1cc(C)nc(Nc2ccc(C(C)C)cc2)n1
active: growth inhibition [1] 51% | growth inhibition [4] 100%
inactive: inhibition [2] 34% | inhibition [3] 2% | outcome [5] | outcome [6] | outcome [7] | outcome [8]

COCCCNC(=S)NN=C(C)c1ccccn1
active: growth inhibition [1] 99% | inhibition [2] 55% | growth inhibition [4] 100%
inactive: inhibition [3] 3% | outcome [5] | outcome [6] | outcome [7] | outcome [8]

CCOc1ccc2c(NN=Cc3ccccn3)cc(C)nc2c1
active: growth inhibition [4] 98%
inactive: growth inhibition [1] 1% | inhibition [2] 19% | inhibition [3] -3% | outcome [5] | outcome [6] | outcome [7] | outcome [8]

C=CCc1cccc(CN2CCC(c3cc(=O)[nH]c(-c4ccccn4)n3)CC2)c1O
active: growth inhibition [1] 75% | growth inhibition [4] 91%
inactive: inhibition [2] 46% | inhibition [3] -2% | outcome [5] | outcome [6] | outcome [7] | outcome [8]

Cc1cc(=O)c(-c2ccc(Oc3ccc(C(F)(F)F)cc3)cc2)c(C)n1O
active: growth inhibition [1] 78% | growth inhibition [4] 94%
inactive: inhibition [2] 18% | inhibition [3] 0% | outcome [5] | outcome [6] | outcome [7] | outcome [8]

O=C(NCc1ccc(Cl)cc1)c1ccc(CN2CCCN(Cc3cccc(O)c3)CC2)cc1
inactive: growth inhibition [1] 12% | inhibition [2] 25% | inhibition [3] -5% | outcome [5] | outcome [6] | outcome [7] | outcome [8]
active: growth inhibition [4] 82%

Cc1c2c(nn1-c1ccccc1)C(c1ccccc1)N(c1ccccc1)C2=O (stereo not given)
active: growth inhibition [1] 96% | growth inhibition [4] 92%
inactive: inhibition [2] 42% | inhibition [3] 1% | outcome [5] | outcome [6] | outcome [7] | outcome [8]

COc1cccc(C2CCN(CCN3CCC(CNC(=O)c4ccc(-c5ccc(C(F)(F)F)cc5)cc4)CC3)CC2)c1
active: growth inhibition [4] 100%
inactive: growth inhibition [1] 42% | inhibition [2] 41% | inhibition [3] -2% | outcome [5] | outcome [6] | outcome [7] | outcome [8]

O=C(CCNc1ccnc(NCCc2ccc(F)cc2)n1)Nc1ccccc1
active: growth inhibition [4] 95%
inactive: growth inhibition [1] 10% | inhibition [2] 9% | inhibition [3] -4% | outcome [5] | outcome [6] | outcome [7] | outcome [8]

O=C(/C=C/c1ccc(Cl)c(Cl)c1)NCCCCCN1CCC(CCCNC(=O)Nc2ccc(C(F)(F)F)cc2)CC1
inactive: growth inhibition [1] 19% | inhibition [2] -2% | inhibition [3] -7% | outcome [5] | outcome [6] | outcome [7] | outcome [8]
active: growth inhibition [4] 91%

COc1ccc2nccc([C@@H](O)CN3CCC(NCc4nc5c(F)cccc5[nH]4)CC3)c2c1
inactive: growth inhibition [1] 6% | inhibition [2] -6% | inhibition [3] -7% | outcome [5] | outcome [6] | outcome [7] | outcome [8]
active: growth inhibition [4] 103%

Cc1ccc2nc(-c3ccc(C(=O)NC4CCN(Cc5ccccc5)CC4)s3)[nH]c2c1
active: growth inhibition [1] 83% | growth inhibition [4] 97%
inactive: inhibition [2] 13% | inhibition [3] -5% | outcome [5] | outcome [6] | outcome [7] | outcome [8]

CCCCCCN1CCC(NCc2cccc([N+](=O)[O-])c2)CC1
active: growth inhibition [4] 100%
inactive: growth inhibition [1] 16% | inhibition [2] -2% | inhibition [3] 0% | outcome [5] | outcome [6] | outcome [7] | outcome [8]

CN1CCN(Cc2nc(-c3ccc4c(Nc5ccc(F)c(O)c5)ccnc4c3)cs2)CC1
active: growth inhibition [1] 100% | growth inhibition [4] 100%
inactive: inhibition [2] 0% | inhibition [3] 7% | outcome [5] | outcome [6] | outcome [7] | outcome [8]

C[C@@H]1CN(c2cnn(C/C=C/c3ccc(NC(=O)c4ccc5nonc5c4)cc3)c(=O)c2Cl)C[C@H](C)N1
inactive: growth inhibition [1] 35% | inhibition [3] -3% | outcome [5] | outcome [6] | outcome [7] | outcome [8]
active: inhibition [2] 71% | growth inhibition [4] 94%

CCN(CC)CCCN(CCCN(CC)CC)c1cc(C)nc(Nc2ccc(Cl)cc2)n1
active: growth inhibition [4] 101%
inactive: growth inhibition [1] 7% | inhibition [2] 11% | inhibition [3] 2% | outcome [5] | outcome [6] | outcome [7] | outcome [8]

CN1CCN(CC(=O)Nc2cccc(-c3ccc(-c4nc5ccc(C(F)(F)F)cc5[nH]4)s3)c2)CC1
active: growth inhibition [1] 95% | growth inhibition [4] 102%
inactive: inhibition [2] 36% | inhibition [3] 1% | outcome [5] | outcome [6] | outcome [7] | outcome [8]

O=C(Nc1ccc(C(F)(F)F)cc1)c1cccc(S(=O)(=O)NC2CCN(Cc3ccccc3)C2)c1 (stereo not given)
active: growth inhibition [4] 88%
inactive: growth inhibition [1] -2% | inhibition [2] 39% | inhibition [3] -5% | outcome [5] | outcome [6] | outcome [7] | outcome [8]

CC1CCN(CCNC(=O)c2ccc3c(=O)n(Cc4ccc(Cl)cc4)c(=S)[nH]c3c2)CC1
inactive: inhibition [2] 6% | inhibition [3] 4% | outcome [5] | outcome [6] | outcome [7] | outcome [8]
active: growth inhibition [1] 75% | growth inhibition [4] 101%

CC1CCN(C(=O)[C@H](Cc2c[nH]c3ccccc23)NS(=O)(=O)c2ccc(Cl)cc2)CC1
inactive: inhibition [2] -6% | inhibition [3] 0% | outcome [5] | outcome [6] | outcome [7] | outcome [8]
active: growth inhibition [1] 99% | growth inhibition [4] 100%

COc1cc2nc(N3CCC(CNC(=O)c4ccc(-c5ccc(C#N)cc5)cc4)CC3)nc(N)c2cc1OC
active: growth inhibition [1] 99% | growth inhibition [4] 100%
inactive: inhibition [2] 21% | inhibition [3] -4% | outcome [5] | outcome [6] | outcome [7] | outcome [8]

COc1ccc(OCCCON)cc1
inactive: growth inhibition [1] -3% | inhibition [2] 3% | inhibition [3] -1% | outcome [5] | outcome [6] | outcome [7] | outcome [8]
active: growth inhibition [4] 98%

CC(Sc1nc(-c2ccccc2)c(-c2ccccc2)o1)C(=O)NC1CC1 (stereo not given)
active: growth inhibition [1] 91% | growth inhibition [4] 94%
inactive: inhibition [2] 13% | inhibition [3] -2% | outcome [5] | outcome [6] | outcome [7] | outcome [8]

CCCC1CCNC(C(O)c2ccnc3ccc(OC)cc23)C1 (stereo not given)
inactive: inhibition [2] -15% | inhibition [3] -3% | outcome [5] | outcome [6] | outcome [7] | outcome [8]
active: growth inhibition [1] 78% | growth inhibition [4] 98%

COc1ccc(N2C(=O)c3c(c4ccccc4n3C)C2c2ccccc2O)cc1 (stereo not given)
active: growth inhibition [1] 91% | growth inhibition [4] 96%
inactive: inhibition [2] 32% | inhibition [3] 3% | outcome [5] | outcome [6] | outcome [7] | outcome [8]

CCOc1c(OC)ccc2c1CCN(CCN1CCC(NC(=O)c3ccc(-c4cccc(C(F)(F)F)c4C(F)(F)F)cc3)CC1)C2
inactive: inhibition [2] 30% | inhibition [3] -7% | outcome [5] | outcome [6] | outcome [7] | outcome [8]
active: growth inhibition [1] 57% | growth inhibition [4] 102%

O=S(=O)(c1ccccc1)C1CC1
active: growth inhibition [1] 65% | growth inhibition [4] 89%
inactive: inhibition [2] -3% | inhibition [3] 7% | outcome [5] | outcome [6] | outcome [7] | outcome [8]
